For nine sequences, binding signal results are on record in PMC8384837, “Expanding the binding specificity for RNA recognition by a PUF domain”.

Common to all, as to experiment: yeast three-hybrid, YBZ-1, SC-Leu-His + 0.5 mM 3-AT, 4 days
What all share (details): tags: N-Gal4 AD-HA kept; label: inside an RPR1-promoter hybrid RNA with tandem MS2 sites; ssRNA

Test [1] concerns the target PUM1 PUF domain R5-LYR (Homo sapiens, UniProt Q14671 828-1176, C1007L;R1008Y;Q1011R). An outline of the steps:
(§1)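 Matching RNA elements and Pumilio-1 PUF domain libraries, randomized at the three base-contacting residues of every repeat, were co-expressed from a centromeric plasmid in strain YBZ-1 (LexA–MS2 coat fusion, HIS3 reporter). The repeat regions were PCR-amplified and Illumina-sequenced from cells grown four days on SC-Leu (input) or SC-Leu-His + 0.5 mM 3-AT (selection). The interaction score is the log change in variant frequency from input to selection. It is computed in log2, with a pseudocount of 1 for absent variants.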

The target of test [2] is PUM1 PUF domain R5-DFS (Homo sapiens, UniProt Q14671 828-1176, C1007D;R1008F;Q1011S). The essentials:
as §1

Test [3] addresses PUM1 PUF domain R3-YRW (Homo sapiens, UniProt Q14671 828-1176, C935Y;Q939W). The essentials: as §1
For test [4], the target named is T1, PUM1 PUF domain R6-WHR (Homo sapiens, UniProt Q14671 828-1176, N1043W;Y1044H;Q1047R).
T1 sequence: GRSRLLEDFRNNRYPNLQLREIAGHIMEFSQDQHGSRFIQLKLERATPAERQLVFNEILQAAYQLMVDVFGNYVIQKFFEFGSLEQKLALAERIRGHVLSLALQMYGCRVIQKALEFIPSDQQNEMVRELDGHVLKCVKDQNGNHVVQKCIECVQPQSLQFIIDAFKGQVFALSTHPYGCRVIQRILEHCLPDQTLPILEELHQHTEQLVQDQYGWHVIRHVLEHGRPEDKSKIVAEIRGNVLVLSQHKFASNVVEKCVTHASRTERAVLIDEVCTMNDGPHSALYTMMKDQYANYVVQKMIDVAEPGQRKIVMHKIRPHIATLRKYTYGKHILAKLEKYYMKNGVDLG
An outline of the steps: as §1

Test [5] addresses PUM1 PUF domain R5-SVV (Homo sapiens, UniProt Q14671 828-1176, C1007S;R1008V;Q1011V). The essentials: as §1
The target of test [6] is PUM1 PUF domain R3-CRI (Homo sapiens, UniProt Q14671 828-1176, Q939I). An outline of the steps: as §1
Test [7] has as its target PUM1 PUF domain R3-TRT (Homo sapiens, UniProt Q14671 828-1176, C935T;Q939T). An outline of the steps:
as §1

For test [8], the target named is PUM1 PUF domain R1-RKL (Homo sapiens, UniProt Q14671 828-1176, S863R;R864K;Q867L). The essentials: as §1
For test [9], the target named is PUM1 PUF domain R1-KWS (Homo sapiens, UniProt Q14671 828-1176, S863K;R864W;Q867S). The essentials: as §1
Test [10] deals with PUM1 PUF domain R2-SIP (Homo sapiens, UniProt Q14671 828-1176, N899S;Y900I;Q903P). An outline of the steps:
as §1

Take “GGCUAGAACUAGUGGAUCCCCCGGCGCCCGGCGGCUCGAGCCCGGGUAAGUGUCAAUAGUCUGCAUGCCGCCGGGCGCCAUGCCUGCAGGUCGACUCUAGAAAACAUG”: the binding signal in [1] was 3.17 log2 enrichment (interaction score).

Consider “GGCUAGAACUAGUGGAUCCCCCGGCGCCCGGCGGCUCGAGCCCGGGUAAGUGUUAAUAGUCUGCAUGCCGCCGGGCGCCAUGCCUGCAGGUCGACUCUAGAAAACAUG”, for which the binding signal in test [1] was 3.43 log2 enrichment (interaction score); in [2] it was 5.63 log2 enrichment (interaction score).

On to “GGCUAGAACUAGUGGAUCCCCCGGCGCCCGGCGGCUCGAGCCCGGGUAAGUGUAAGUAGUCUGCAUGCCGCCGGGCGCCAUGCCUGCAGGUCGACUCUAGAAAACAUG”, for which the binding signal in test [3] was 4.4 log2 enrichment (interaction score).

On to “GGCUAGAACUAGUGGAUCCCCCGGCGCCCGGCGGCUCGAGCCCGGGUAAGUGUAAAUAGUCUGCAUGCCGCCGGGCGCCAUGCCUGCAGGUCGACUCUAGAAAACAUG”, for which the binding signal in test [4] is 3.96 log2 enrichment (interaction score); in test [1], 4.43 log2 enrichment (interaction score); in [5] it was 0.43 log2 enrichment (interaction score); in test [6] it was 3.93 log2 enrichment (interaction score); in test [7], 4.01 log2 enrichment (interaction score).

As to “GGCUAGAACUAGUGGAUCCCCCGGCGCCCGGCGGCUCGAGCCCGGGUAAGUGUAAUUAGUCUGCAUGCCGCCGGGCGCCAUGCCUGCAGGUCGACUCUAGAAAACAUG”, the binding signal in [7] is 1.8 log2 enrichment (interaction score).

Take “GGCUAGAACUAGUGGAUCCCCCGGCGCCCGGCGGCUCGAGCCCGGGUAAGUGUAAAUUGUCUGCAUGCCGCCGGGCGCCAUGCCUGCAGGUCGACUCUAGAAAACAUG”: the binding signal was 2.52 log2 enrichment (interaction score) in test [8] and 3.62 log2 enrichment (interaction score) in test [9].

For “GGCUAGAACUAGUGGAUCCCCCGGCGCCCGGCGGCUCGAGCCCGGGUAAGUGUGAAUAGUCUGCAUGCCGCCGGGCGCCAUGCCUGCAGGUCGACUCUAGAAAACAUG”, the binding signal in [1] is 0.51 log2 enrichment (interaction score); in test [5], 3.44 log2 enrichment (interaction score).

Regarding “GGCUAGAACUAGUGGAUCCCCCGGCGCCCGGCGGCUCGAGCCCGGGUAAGUGUAAAUCGUCUGCAUGCCGCCGGGCGCCAUGCCUGCAGGUCGACUCUAGAAAACAUG”, the binding signal in test [9] was 3.87 log2 enrichment (interaction score).

Regarding “GGCUAGAACUAGUGGAUCCCCCGGCGCCCGGCGGCUCGAGCCCGGGUAAGUGUAAAGAGUCUGCAUGCCGCCGGGCGCCAUGCCUGCAGGUCGACUCUAGAAAACAUG”, in test [10], the binding signal is 3.71 log2 enrichment (interaction score).
